# Laboratory results reported in PubChem BioAssay.
# The source made the active and inactive calls. Unless noted, how the calls were made is not given here.
# Experiments:
# [1] = system: XIP peptide (Xip251-270) binding; assay: small-molecule binders of XIP peptide, primary screen, biochemical, small-molecule microarray, fluorescence 635/667 nm, 0.1 µg/mL protein (AID 1182); conditions: fluorescent protein binding, 635 nm, higher = more signal, called active from +8 up or from −8 down
# XIP peptide (Xip251-270) = assay: small-molecule binders of XIP peptide, primary screen, biochemical, small-molecule microarray, fluorescence 635/667 nm, 0.5 µg/mL protein (AID 1183); conditions: small-molecule microarray binding, fluorescence 635 nm; higher = more signal
# [2] = Plasmodium falciparum growth inhibition, primary screen, strain 3D7, DAPI fluorescence, 100 nL (AID 1184);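 further: parasites grown inside human red blood cells in medium with human serum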; conditions: P. falciparum 3D7 growth, 3 d, higher = more signal
# [3] = target: Homeobox protein Hox-A13 (Mus musculus) (UniProt Q62424); assay: inhibitors of HoxA13-DNA binding, primary screen, biochemical, fluorescence polarization, labeled oligonucleotide (AID 1185); conditions: 15 min, higher = more signal, called active from +8 up or from −8 down
# Homeobox protein Hox-A13 (Mus musculus), sequence (Q62424 whole entry, looked up): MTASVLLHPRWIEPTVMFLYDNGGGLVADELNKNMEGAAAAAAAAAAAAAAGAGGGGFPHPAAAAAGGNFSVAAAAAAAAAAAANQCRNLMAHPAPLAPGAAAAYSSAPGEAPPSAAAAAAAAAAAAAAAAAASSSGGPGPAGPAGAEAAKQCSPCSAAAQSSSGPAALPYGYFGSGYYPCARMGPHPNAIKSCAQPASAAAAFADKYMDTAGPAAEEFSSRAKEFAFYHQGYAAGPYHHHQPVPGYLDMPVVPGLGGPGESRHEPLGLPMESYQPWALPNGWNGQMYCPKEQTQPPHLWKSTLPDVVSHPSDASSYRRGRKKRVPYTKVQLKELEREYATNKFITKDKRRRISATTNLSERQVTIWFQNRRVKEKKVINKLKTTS
# [4] = inhibitors of hydroxyurea-induced Chk1 phosphorylation, primary screen, imaging, HeLa, phospho-Chk1 antibody, percent positive cells (AID 1186); conditions: hydroxyurea-induced phospho-Chk1 immunofluorescence imaging, higher = more signal
# [5] = inhibitors of hydroxyurea-induced Chk1 phosphorylation, primary screen, imaging, HeLa, phospho-Chk1 nuclear intensity (AID 1187); conditions: hydroxyurea-induced phospho-Chk1 immunofluorescence imaging, higher = more signal
SMILES,composite z-score [1],composite z-score (XIP peptide (Xip251-270)),z-score [2],z-score [3],z-score [4],z-score [5]
O=C1O[C@@H](c2ccccc2)[C@@H](c2ccccc2)N2[C@@H](c3ccc(OCCO)cc3)[C@]3(C(=O)Nc4ccccc43)[C@@H](C(=O)N3CCN(c4ncccn4)CC3)[C@H]12,0.0629 (inactive),0.812,-2.11,1.84 (inactive),0.189 (inactive),0.644 (inactive)
CC(C)NC(=O)[C@@]1(c2ccc([N+](=O)[O-])cc2)CC(=O)N(CC23CC4CC(CC(C4)C2)C3)[C@@H]1c1ccc(CO)cc1I,0.805 (inactive),0.704,-0.705,-3.26 (inactive),-0.122 (inactive),1.16 (inactive)
CS(=O)(=O)CCOC(=O)C1=CC(CCCO)=CC(c2cccs2)N(Cc2cccc(OC(F)(F)F)c2)C=C1C(=O)OCCS(C)(=O)=O (centres undefined),1.17 (inactive),-0.0502,-2.99,-4.22 (inactive),0.724 (inactive),0.918 (inactive)
COCCOC(=O)N1C(=O)[C@@]2(c3cc(C#Cc4ccc(OC)cc4)ccc31)[C@H](C(=O)N1CCN(c3ncccn3)CC1)[C@H]1C(=O)O[C@H](c3ccccc3)[C@H](c3ccccc3)N1[C@@H]2c1ccc(OCCO)cc1,0.115 (inactive),0.43,-1.49,1.38 (inactive),-0.102 (inactive),-0.0346 (inactive)
C=CCC(OC(C)=O)[C@@H]1[C@@H](N(Cc2cc3ccccc3o2)C(=O)Cc2ccc(F)cc2)c2cc(OCCCO)ccc2N1C(=O)Cc1ccc(OC)cc1 (some centres undefined),-0.386 (inactive),-0.0246,0.163,-2.68 (inactive),0.784 (inactive),0.0687 (inactive)
COCCOC(=O)N1C(=O)[C@@]2(c3cc(C#CCNC(N)=O)ccc31)[C@H](c1ccccc1OCCO)N1[C@H](c3ccccc3)[C@H](c3ccccc3)OC(=O)[C@H]1[C@@H]2C(=O)N1CCN(c2ncccn2)CC1,0.521 (inactive),0.787,-2.09,-0.789 (inactive),-0.44 (inactive),-0.438 (inactive)
CCOC(=O)C[C@H]1[C@H](OC(=O)c2ccc(C(=O)c3ccccc3)cc2)[C@@H](NC(=O)c2ccc(-c3ccccc3)cc2)c2cc(OCCCO)ccc2N1C(=O)c1ccc2ccccc2n1,1.25 (inactive),0.388,-1.04,-0.834 (inactive),-0.916 (inactive),-0.596 (inactive)
COC(=O)C1(C)C=C2C(=C(c3ccccc3)C(=O)C2C)CN1 (centres undefined),-0.21 (inactive),0.923,-0.0619,-7.29 (inactive),0.74 (inactive),0.84 (inactive)
COC(=O)c1c(CC[C@@H](CO)NC(=O)N[C@H](Cc2ccccc2)Cn2cc(-c3ccccc3N)nn2)oc(C(C)=O)c1C(=O)OC,0.0074 (inactive),0.0678,-1.29,-5.26 (inactive),-0.125 (inactive),0.189 (inactive)
CCOC(=O)C1=CCC(c2cc3ccccc3[nH]2)NC1 (centres undefined),-0.0143 (inactive),-0.753,-0.501,-1.51 (inactive),0.437 (inactive),-0.151 (inactive)
CN(C)CCCNC(=O)[C@@H]1c2ccccc2C(=O)N(Cc2cc(F)cc(C(F)(F)F)c2)[C@H]1c1ccc(CO)cc1,0.782 (inactive),-0.0306,-0.1,-3.29 (inactive),0.241 (inactive),-0.0884 (inactive)
O=C1NC(=O)C2C1C=CC(C(O)Cc1ccccc1)N2Nc1ccccn1 (centres undefined),-0.0757 (inactive),0.804,0.396,-3.75 (inactive),-0.349 (inactive),-0.306 (inactive)
CC(C)NC(=O)[C@@]1(C)c2ccccc2C(=O)N(Cc2cc(F)cc(C(F)(F)F)c2)[C@H]1c1ccc(CO)cc1,1.06 (inactive),0.863,0.281,-3.73 (inactive),0.0123 (inactive),-0.37 (inactive)
COCCCNC(=O)[C@]1(CCC(=O)OC(C)(C)C)N=C(c2ccc(OCCCO)cc2)O[C@@H]1c1ccccc1N=[N+]=[N-],0.448 (inactive),0.764,-1.75,-4.03 (inactive),-0.437 (inactive),-0.234 (inactive)
COc1ccc([Si](C)(C)[C@@H]2[C@@H](CC(=O)N3CCC[C@H]3CO)O[C@]3(C(=O)N(Cc4cccc(N5CCC5=O)c4)c4ccccc43)[C@H]2C)cc1,1.07 (inactive),0.824,-0.744,-2.64 (inactive),-0.532 (inactive),0.535 (inactive)
[N-]=[N+]=NCc1ccccc1C[C@]1(C(=O)NCc2ccccc2)N=C(c2ccc(OCCCO)cc2)O[C@H]1c1ccccc1N=[N+]=[N-],-0.649 (inactive),0.344,-2.52,0.378 (inactive),-0.278 (inactive),-0.2 (inactive)
CCCNC(=O)[C@@H]1c2ccccc2C(=O)N(c2ccc(C)cn2)[C@H]1c1ccc(CO)cc1,-0.239 (inactive),-0.314,0.167,-2.4 (inactive),0.929 (inactive),0.52 (inactive)
C=C(COC)/C(=C/C[C@H](OC(=O)c1ccncc1)c1ccc(CO)o1)c1cc(C(=O)OC)ccc1OC,-0.222 (inactive),0.483,0.215,-5.06 (inactive),-0.35 (inactive),-0.437 (inactive)
C=CCOC(=O)[C@H]1[C@@H]2C(=O)O[C@@H](c3ccccc3)[C@@H](c3ccccc3)N2[C@@H](c2ccc(OCCOC(=O)[C@H]3C[C@H]4C(=O)N5CCC[C@H]5C(=O)N4[C@H]3c3cccc(OCCO)c3)cc2)[C@]12C(=O)Nc1ccc(I)cc12,2.54 (inactive),0.829,-0.139,-1.27 (inactive),-0.576 (inactive),-0.305 (inactive)
C/C=C\[C@@H](NCc1ccccc1Br)[C@@H](O)Cc1ccccc1,-0.0971 (inactive),0.0819,-1.64,-1.47 (inactive),0.0731 (inactive),0.35 (inactive)
CN1C(=O)C2C(C1=O)C1C=C(CCCO)C2C(c2ccc(CN3CCCC3)cc2)N1C (centres undefined),0.413 (inactive),-0.598,-1.27,-7.16 (inactive),-0.0348 (inactive),0.185 (inactive)
Cn1cccc1C(O)C1C=CC2C(=O)NC(=O)C2N1Nc1ccccn1 (centres undefined),-0.262 (inactive),0.916,-0.119,-5.35 (inactive),0.242 (inactive),-0.431 (inactive)
CN1C(=O)C2C=CC(C(O)C(c3ccccc3)c3ccccc3)N(NC(=O)OC(C)(C)C)C2C1=O (centres undefined),3.1 (inactive),0.752,0.617,-4.08 (inactive),0.242 (inactive),-0.158 (inactive)
CC(C)(C)OC(=O)CC[C@]1(C(N)=O)COC(c2ccc(OCCCO)cc2)=N1,2.48 (inactive),0.223,0.0099,-1.89 (inactive),0.764 (inactive),0.572 (inactive)
COCCOC(=O)N1C(=O)[C@@]2(c3cc(C#CCNC(N)=O)ccc31)[C@H](c1ccc(O)cc1)N1[C@H](c3ccccc3)[C@H](c3ccccc3)OC(=O)[C@H]1[C@@H]2C(=O)N1CCCCCCC1,0.348 (inactive),0.561,-0.0743,-0.578 (inactive),0.149 (inactive),0.452 (inactive)
CO[C@H]1O[C@H](CO)[C@@H](OC(=O)Nc2ccc3c(c2)OCO3)[C@H](OC(=O)Nc2ccccc2-c2ccccc2)[C@@H]1OC(=O)Nc1ccccc1-c1ccccc1,1.03 (inactive),0.561,-2.6,-2.64 (inactive),-0.313 (inactive),-0.199 (inactive)
CC(C)[Si]1(C(C)C)O[C@@H](c2ccccc2)c2cc(C3CC3)nc(-c3ccccc3)c21,-0.431 (inactive),0.555,0.0193,-1.21 (inactive),-0.652 (inactive),-0.694 (inactive)
C#C[C@@H]1Oc2ccccc2S(=O)(=O)N2CCC[C@H]12,-0.037 (inactive),-0.149,-0.0728,-0.61 (inactive),0.723 (inactive),0.595 (inactive)
N#Cc1ccc(NN2C(C(O)c3cccc4ccccc34)C=CC3C(=O)N(c4ccccc4)C(=O)C32)cc1 (centres undefined),0.366 (inactive),0.684,-0.0446,1.05 (inactive),-0.145 (inactive),0.137 (inactive)
